# Several values for one entry are separate records, joined by “and”; a condition that tells them apart may be missing. Identical values can stand only once. Hit rate of the full screen: of about 5,500 compounds, about 2,000 (36%) were called active. Another 18% or so got no clear call; they are omitted. Some of the results follow. Values without a mark were called inactive. Cut-off read from the data, not from the text of the source: active = normalized growth mostly below about 0.91 (no sharp cut-off); inconclusive = no clear call, values can overlap the other calls; inactive = mostly above about 0.92.
# Assay: chemical genetic growth profiling, strain panel (AID 1159580);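 note: tested at 20 µM; growth read once vehicle control cultures reached saturation at 30 °C; 1 = growth at the plate median or of vehicle wells; lower values mean less growth of the strain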
# Details: S. cerevisiae deletion strains, growth OD
smiles,measurement,setting,value
CCC(C)C(=O)O[C@@H]1C[C@@]2(C)[C@H](c3ccoc3)OC(=O)CC23OC2(C)OC34[C@H](OC(=O)C(C)C)[C@@]3(O)[C@@H](OC(=O)C5(C)OC5C)[C@@]5(C)C[C@]3(O)[C@@](C)([C@H]5CC(=O)OC)C14O2 (stereo partly drawn),normalized growth,"locus YAL021C, strain ccr4, active compounds read low",1.03
same,normalized growth,"locus YAL026C, strain drs2, active compounds read low",0.981
same,normalized growth,"locus YAL030W, strain snc1, active compounds read low",0.996
same,normalized growth,"locus YBL061C, strain skt5, active compounds read low",1
same,normalized growth,"locus YBR009C, strain hhf1, active compounds read low",1.02
same,normalized growth,"locus YBR021W, strain FUR4, active compounds read low",1.07
same,normalized growth,"locus YBR023C, strain chs3, active compounds read low",1
same,normalized growth,"locus YBR171W, strain sec66, active compounds read low",0.988
same,normalized growth,"locus YBR229C, strain ROT2, active compounds read low",1.01
same,normalized growth,"locus YBR231C, strain swc5, active compounds read low",0.996
same,normalized growth,"locus YBR279W, strain paf1, active compounds read low",0.995
same,normalized growth,"locus YCL011C, strain gbp2, active compounds read low",1
same,normalized growth,"locus YCL016C, strain dcc1, active compounds read low",1.01
same,normalized growth,"locus YCL029C, strain bik1, active compounds read low",0.994
same,normalized growth,"locus YCL061C, strain MRC1, active compounds read low",1
same,normalized growth,"locus YCL069W, strain vba3, active compounds read low",0.995
same,normalized growth,"locus YCR088W, strain abp1, active compounds read low",0.999
same,normalized growth,"locus YDL005C, strain med2, active compounds read low",1.02
same,normalized growth,"locus YDL035C, strain GPR1, active compounds read low",0.974
same,normalized growth,"locus YDL040C, strain nat1, active compounds read low",0.996
same,normalized growth,"locus YDL074C, strain BRE1, active compounds read low",1.01
same,normalized growth,"locus YDL101C, strain DUN1, active compounds read low",1.03
same,normalized growth,"locus YDL185W, strain tfp1, active compounds read low",1.01
same,normalized growth,"locus YDL192W, strain arf1, active compounds read low",0.987
same,normalized growth,"locus YDR001C, strain nth1, active compounds read low",0.999
same,normalized growth,"locus YDR069C, strain doa4, active compounds read low",0.991
same,normalized growth,"locus YDR101C, strain arx1, active compounds read low",0.977
same,normalized growth,"locus YDR137W, strain rgp1, active compounds read low",0.651 (active)
same,normalized growth,"locus YDR150W, strain NUM1, active compounds read low",1
same,normalized growth,"locus YDR159W, strain sac3, active compounds read low",0.981
same,normalized growth,"locus YDR162C, strain NBP2, active compounds read low",0.993
same,normalized growth,"locus YDR195W, strain ref2",1.03
same,normalized growth,"locus YDR297W, strain sur2, active compounds read low",0.992
same,normalized growth,"locus YDR318W, strain mcm21, active compounds read low",1.01
same,normalized growth,"locus YDR334W, strain swr1, active compounds read low",1
same,normalized growth,"locus YDR335W, strain msn5, active compounds read low",0.997
same,normalized growth,"locus YDR388W, active compounds read low",1.01
same,normalized growth,"locus YDR392W, strain spt3, active compounds read low",0.998
same,normalized growth,"locus YDR502C, strain sam2, active compounds read low",1.03
same,normalized growth,"locus YEL003W, strain gim4, active compounds read low",1
same,normalized growth,"locus YEL037C, strain rad23, active compounds read low",1.01
same,normalized growth,"locus YEL061C, strain CIN8 (second series), active compounds read low",1
same,normalized growth,"locus YEL061C, strain CIN8, active compounds read low",1
same,normalized growth,"locus YER015W, strain faa2, active compounds read low",1.01
same,normalized growth,"locus YER016W, strain bim1, active compounds read low",1
same,normalized growth,"locus YER110C, active compounds read low",1.02
same,normalized growth,"locus YER111C, strain swi4, active compounds read low",0.99
same,normalized growth,"locus YER155C, strain BEM2 (second series), active compounds read low",1.02
same,normalized growth,"locus YER155C, strain BEM2, active compounds read low",1.01
same,normalized growth,"locus YER167W, strain BCK2, active compounds read low",0.995
same,normalized growth,"locus YFR010W, strain ubp6, active compounds read low",1.01
same,normalized growth,"locus YGL078C, strain dbp3, active compounds read low",1.03
same,normalized growth,"locus YGL086W, strain mad1, active compounds read low",1.02
same,normalized growth,"locus YGL167C, strain pmr1, active compounds read low",0.993
same,normalized growth,"locus YGL173C, strain kem1, active compounds read low",0.977
same,normalized growth,"locus YGL227W, strain vid30, active compounds read low",0.992
same,normalized growth,"locus YGL240W, strain doc1, active compounds read low",1
same,normalized growth,"locus YGL248W, strain PDE1, active compounds read low",1.03
same,normalized growth,"locus YGL253W, strain hxk2, active compounds read low",0.986
same,normalized growth,"locus YGR135W, strain pre9, active compounds read low",1.06
same,normalized growth,"locus YGR252W, strain gcn5, active compounds read low",1.15
same,normalized growth,"locus YHR013C, strain ard1, active compounds read low",1.01
same,normalized growth,"locus YHR027C, strain rpn1, active compounds read low",0.996
same,normalized growth,"locus YHR030C, strain SLT2, active compounds read low",1.05
same,normalized growth,"locus YHR079C, strain IRE1 (second series), active compounds read low",1
same,normalized growth,"locus YHR079C, strain IRE1, active compounds read low",1.04
same,normalized growth,"locus YHR094C, strain hxt1, active compounds read low",1.01
same,normalized growth,"locus YHR129C, strain ARP1, active compounds read low",1.02
same,normalized growth,"locus YHR142W, strain chs7, active compounds read low",0.994
same,normalized growth,"locus YHR200W, strain rpn10, active compounds read low",1.03
same,normalized growth,"locus YIL066C, strain RNR3, active compounds read low",0.982
same,normalized growth,"locus YIL073C, strain SPO22, active compounds read low",1
same,normalized growth,"locus YIL125W, strain kgd1, active compounds read low",1
same,normalized growth,"locus YIR030C, strain dcg1, active compounds read low",1
same,normalized growth,"locus YJL092W, strain hpr5, active compounds read low",1.01
same,normalized growth,"locus YJL095W, strain BCK1 (second series), active compounds read low",1.02
same,normalized growth,"locus YJL095W, strain BCK1, active compounds read low",1.06 and 1.02
same,normalized growth,"locus YJL115W, strain asf1, active compounds read low",1.01
same,normalized growth,"locus YJL129C, strain trk1, active compounds read low",0.98
same,normalized growth,"locus YJL134W, strain LCB3, active compounds read low",1
same,normalized growth,"locus YJL154C, strain vps35, active compounds read low",0.993
same,normalized growth,"locus YJL164C, strain tpk1, active compounds read low",0.996
same,normalized growth,"locus YJL166W, strain qcr8, active compounds read low",0.989
same,normalized growth,"locus YJL168C, strain set2, active compounds read low",1.01
same,normalized growth,"locus YJL187C, strain SWE1 (second series), active compounds read low",1.04
same,normalized growth,"locus YJL187C, strain SWE1, active compounds read low",1
same,normalized growth,"locus YJR066W, strain TOR1, active compounds read low",0.979
same,normalized growth,"locus YJR075W, strain HOC1, active compounds read low",1.02
same,normalized growth,"locus YKL009W, strain mrt4, active compounds read low",0.972
same,normalized growth,"locus YKL068W, active compounds read low",1
same,normalized growth,"locus YKL085W, strain MDH1 (second series), active compounds read low",1
same,normalized growth,"locus YKL085W, strain MDH1, active compounds read low",1
same,normalized growth,"locus YKL160W, strain elf1, active compounds read low",0.966
same,normalized growth,"locus YKL190W, strain CNB1, active compounds read low",0.999
same,normalized growth,"locus YKR001C, strain vps1, active compounds read low",0.996
same,normalized growth,"locus YKR026C, strain gcn3, active compounds read low",1
same,normalized growth,"locus YKR091W, strain srl3, active compounds read low",0.996
same,normalized growth,"locus YLL001W, strain dnm1, active compounds read low",1
same,normalized growth,"locus YLL026W, active compounds read low",1
same,normalized growth,"locus YLL041C, strain sdh2, active compounds read low",0.988
same,normalized growth,"locus YLR027C, strain aat2, active compounds read low",1.01
same,normalized growth,"locus YLR039C, strain RIC1, active compounds read low",0.774
same,normalized growth,"locus YLR058C, strain SHM2, active compounds read low",1.01
same,normalized growth,"locus YLR102C, strain apc9, active compounds read low",1.01
same,normalized growth,"locus YLR113W, strain HOG1, active compounds read low",1.01
same,normalized growth,"locus YLR221C, strain rsa3, active compounds read low",0.994
same,normalized growth,"locus YLR258W, strain gsy2, active compounds read low",0.983
same,normalized growth,"locus YLR262C, strain YPT6 (second series), active compounds read low",0.647 (active)
same,normalized growth,"locus YLR268W, strain sec22, active compounds read low",0.958
same,normalized growth,"locus YLR320W, strain mms22, active compounds read low",0.999
same,normalized growth,"locus YLR342W, strain FKS1, active compounds read low",1.01
same,normalized growth,"locus YLR357W, strain rsc2, active compounds read low",1.03
same,normalized growth,"locus YLR370C, strain arc18, active compounds read low",0.996
same,normalized growth,"locus YLR371W, strain rom2, active compounds read low",1.01
same,normalized growth,"locus YLR384C, strain iki3, active compounds read low",1.01
same,normalized growth,"locus YLR418C, strain cdc73, active compounds read low",1.04
same,normalized growth,"locus YML016C, strain PPZ1, active compounds read low",1.01
same,normalized growth,"locus YML032C, strain rad52, active compounds read low",0.98
same,normalized growth,"locus YML120C, strain ndi1, active compounds read low",1.01
same,normalized growth,"locus YML124C, strain tub3, active compounds read low",0.998
same,normalized growth,"locus YMR058W, strain fet3, active compounds read low",1.01
same,normalized growth,"locus YMR078C, strain ctf18, active compounds read low",0.999
same,normalized growth,"locus YMR125W, strain sto1, active compounds read low",1.01
same,normalized growth,"locus YMR129W, active compounds read low",0.99
same,normalized growth,"locus YMR205C, strain PFK2, active compounds read low",0.975
same,normalized growth,"locus YMR223W, strain ubp8, active compounds read low",1.01
same,normalized growth,"locus YMR231W, strain pep5, active compounds read low",0.992
same,normalized growth,"locus YMR307W, strain GAS1, active compounds read low",1.01
same,normalized growth,"locus YNL067W, strain RPL9B, active compounds read low",1.05
same,normalized growth,"locus YNL071W, strain lat1, active compounds read low",1.02
same,normalized growth,"locus YNL128W, strain TEP1, active compounds read low",0.99
same,normalized growth,"locus YNL153C, strain GIM3, active compounds read low",1.07
same,normalized growth,"locus YNL183C, strain NPR1, active compounds read low",0.988
same,normalized growth,"locus YNL209W, strain ssb2, active compounds read low",1.02
same,normalized growth,"locus YNL233W, strain BNI4, active compounds read low",1.04
same,normalized growth,"locus YNL248C, strain rpa49, active compounds read low",1.03
same,normalized growth,"locus YNL250W, strain rad50, active compounds read low",1.05
same,normalized growth,"locus YNL271C, strain bni1, active compounds read low",1.01
same,normalized growth,"locus YNL298W, strain CLA4, active compounds read low",1.02
same,normalized growth,"locus YNL307C, strain MCK1, active compounds read low",1.01
same,normalized growth,"locus YNL322C, strain KRE1 (second series), active compounds read low",1
same,normalized growth,"locus YNL322C, strain KRE1, active compounds read low",1
same,normalized growth,"locus YNR049C, strain mso1, active compounds read low",1.01
same,normalized growth,"locus YNR052C, strain pop2, active compounds read low",1.03
same,normalized growth,"locus YOL012C, strain htz1",0.642
same,normalized growth,"locus YOL147C, strain pex11, active compounds read low",0.999
same,normalized growth,"locus YOR001W, strain rrp6, active compounds read low",1
same,normalized growth,"locus YOR061W, strain CKA2, active compounds read low",0.987
same,normalized growth,"locus YOR069W, strain VPS5, active compounds read low",1
same,normalized growth,"locus YOR070C, strain gyp1, active compounds read low",1.02
same,normalized growth,"locus YOR080W, strain dia2, active compounds read low",1.01
same,normalized growth,"locus YOR083W, strain WHI5, active compounds read low",1.01
same,normalized growth,"locus YOR106W, strain vam3, active compounds read low",0.998
same,normalized growth,"locus YOR136W, strain idh2, active compounds read low",1.01
same,normalized growth,"locus YOR144C, strain elg1, active compounds read low",0.998
same,normalized growth,"locus YOR184W, strain ser1, active compounds read low",0.971
same,normalized growth,"locus YOR231W, strain MKK1, active compounds read low",0.991
same,normalized growth,"locus YOR265W, strain rbl2, active compounds read low",0.984
same,normalized growth,"locus YOR270C, strain vph1, active compounds read low",0.777 (active)
same,normalized growth,"locus YOR290C, strain snf2, active compounds read low",1
same,normalized growth,"locus YOR316C, strain cot1, active compounds read low",0.999
same,normalized growth,"locus YPL051W, strain arl3, active compounds read low",0.983
same,normalized growth,"locus YPL055C, strain LGE1, active compounds read low",0.979
same,normalized growth,"locus YPL078C, strain atp4, active compounds read low",0.992
same,normalized growth,"locus YPL106C, strain sse1, active compounds read low",1.06
same,normalized growth,"locus YPL240C, strain hsp82, active compounds read low",1
same,normalized growth,"locus YPL241C, strain CIN2, active compounds read low",0.983
same,normalized growth,"locus YPL256C, strain CLN2, active compounds read low",1.04
same,normalized growth,"locus YPR119W, strain clb2, active compounds read low",1.01
same,normalized growth,"locus YPR141C, strain kar3, active compounds read low",1.01
same,normalized growth,"locus YPR163C, strain tif3, active compounds read low",1.01
same,normalized growth,"locus YPR167C, strain met16, active compounds read low",1.01
same,normalized growth,"strain wtn01, active compounds read low",0.982

# From PubChem BioAssay AID1159580 (chemical genetic matrix, 2015)
